Results filed as inconclusive are left out. The source made the active and inactive calls. Unless noted, the call rests on the fitted dose curve.
Assays:
[1] = qHTS assay to identify small molecule agonists of the vitamin D receptor (VDR) signaling pathway - cell viability counter screen (AID 743224; active means well fitted curve in the direction sought with a large enough effect in the repeat runs; an effect the other way counts as inactive or inconclusive; further: series mostly up to about 63 µM; on the % scale 0 is the no-effect control and ±100 the full control effect; nearly all actives have a fitted effect of over 50% in size)
In short: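 VDR-bla cells were preincubated 4 h at 37C/5% CO2, then exposed to compounds for 16 h. After the 2 h room-temperature bla FRET read, CellTiter-Glo was added to the same wells and luminescence read after 30 min.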

[2] = qHTS assay to identify small molecule agonists of the NFkB signaling pathway (AID 1159509; active means well fitted curve in the direction sought with a large enough effect in the signal ratio in the repeat runs, not every such curve was filed as active; the % refers to the signal ratio; further: series mostly up to about 61 µM; on the % scale 0 is the no-effect control and ±100 the full control effect)
In short: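 NFkB-bla ME-180 cells carry a beta-lactamase reporter under an NF-kB response element. They were plated overnight, then exposed to compounds for 5 h at 37 C. Read-out is LiveBLAzer FRET after 1.5 hr at room temperature (405 nm excitation; 460/530 nm emission).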

[3] = qHTS assay to identify small molecule agonists of the NFkB signaling pathway - cell viability counter screen (AID 1159515); further: series mostly up to about 61 µM; on the % scale 0 is the no-effect control and ±100 the full control effect; nearly all actives have a fitted effect of over 55% in size
In short: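 NFkB-bla ME-180 cells, 2,000/well, were plated overnight at 37 C, 5% CO2, then exposed to compounds in DMSO for 5 hr. After the bla FRET read, CellTiter-Glo was added to the same wells; luminescence was read after 30 min at room temperature.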

[4] = qHTS assay to identify small molecule agonists of the endoplasmic reticulum stress response signaling pathway (AID 1159516; active means well fitted activation curve with a large enough effect in the signal ratio in the repeat runs, not every such curve was filed as active; the % refers to the signal ratio; further: on the % scale 0 is the no-effect control and ±100 the full control effect)
In short: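 CellSensor ESRE-bla HeLa cells, carrying a beta-lactamase reporter driven by the ER stress response element, were plated overnight and exposed to compounds for 5 hr at 37 C. Reporter activity was read as FRET substrate fluorescence after 2 hr at room temperature.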

[5] = qHTS assay to identify small molecule agonists of the endoplasmic reticulum stress response signaling pathway - cell viability counter screen (AID 1159517); further: series mostly up to about 61 µM; on the % scale 0 is the no-effect control and ±100 the full control effect; nearly all actives have a fitted effect of over 50% in size
In short: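 HeLa cells carrying an ESRE-driven beta-lactamase reporter receive compound for 5 hr at 37 C. Cell viability is then gauged with CellTiter-Glo by luminescence, 30 min at room temperature.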

[6] = qHTS assay to identify small molecule antagonists of the retinoid-related orphan receptor gamma (ROR-gamma) signaling pathway - cell viability counter screen (AID 1159520; active means well fitted curve in the direction sought with a large enough effect in the repeat runs; an effect the other way counts as inactive or inconclusive; further: on the % scale 0 is the no-effect control and ±100 the full control effect; nearly all actives have a fitted effect of over 50% in size)
In short: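 Cytotoxicity was read from cellular ATP (CellTiter-Glo luminescence) after 16 hr at 37 C with 1 uM doxycycline induction. The inducer was added 2 hr after compound transfer to Tet-on ROR gamma CHO cells.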

[7] = molecular target: Nuclear receptor ROR-gamma (Homo sapiens) (UniProt P51449); experiment: qHTS assay to identify small molecule antagonists of the retinoid-related orphan receptor gamma (ROR-gamma) signaling pathway (AID 1159521; active means well fitted curve in the direction sought with a large enough effect in the repeat runs; an effect the other way counts as inactive or inconclusive;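 further: CHO cells with doxycycline inducible ROR-gamma driving an RORE luciferase reporter; top concentration of the series differs between compounds; on the % scale 0 is the no-effect control and ±100 the full control effect; nearly all actives have a fitted effect of over 50% in size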)
In short: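 RORγ antagonism is scored from reduced reporter luminescence in Tet-on CHO cells. Induction used 1 uM final doxycycline hyclate for 16 h at 37 C, following a 2 h compound exposure.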

[8] = qHTS assay to identify small molecule agonists of the AP-1 signaling pathway - cell viability counter screen (AID 1159525); further: nearly all actives have a fitted effect of over 55% in size
In short: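 Luminescent ATP readout (Cell Titer Glo, 30 min RT), normalised to DMSO and tetra n-octyl ammonium bromide controls. Cells were ME-180 AP-1-bla in 0.5% dialyzed FBS Opti-MEM, with a 5 h, 37 °C compound exposure.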

[9] = qHTS assay to identify small molecule agonists of the AP-1 signaling pathway (AID 1159526); further: on the % scale 0 is the no-effect control and ±100 the full control effect
[10] = qHTS assay to identify small molecule antagonists of the vitamin D receptor (VDR) signaling pathway - cell viability counter screen (AID 743225; active means well fitted curve in the direction sought with a large enough effect in the repeat runs; an effect the other way counts as inactive or inconclusive)
In short: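 Cells (VDR-UAS-bla HEK 293T) are plated, rested 4 h at 37C, dosed with compound and 3 nM final 1-alpha,25-dihydroxy vitamin D3, and incubated 16 h. Viability is taken from CellTiter-Glo luminescence in the reporter wells.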

COP(=O)(OC)O/C(C)=C/C(=O)N(C)C
inactive: Potency [1] | outcome [2] | outcome [3] | outcome [4] | Potency [5] | Potency [6] | Potency [7] | Potency [8] | outcome [9]

CCOC(=O)CC(SP(=S)(OC)OC)C(=O)OCC (centres undefined)
inactive: Potency [1] | outcome [2] | outcome [3] | outcome [4] | Potency [5] | Potency [6] | Potency [7] | Potency [8] | outcome [9]

CC(C)(N)Cc1ccccc1Cl
inactive: Potency [1] | Potency [10] | outcome [2] | outcome [3] | outcome [4] | Potency [5] | Potency [6] | Potency [7] | Potency [8] | outcome [9]

O=C1CCCCC1Cl (centres undefined)
inactive: Potency [1] | Potency [10] | outcome [2] | outcome [3] | outcome [4] | Potency [5] | Potency [6] | Potency [7] | Potency [8] | outcome [9]

O=P(O)(O)CN(CP(=O)(O)O)CP(=O)(O)O
inactive: Potency [1] | Potency [10] | outcome [2] | outcome [3] | outcome [4] | Potency [5] | Potency [6] | Potency [7] | Potency [8] | outcome [9]

N#CN=C1SCCN1Cc1ccc(Cl)nc1
inactive: Potency [1] | Potency [10] | outcome [2] | outcome [3] | outcome [4] | Potency [5] | Potency [6] | Potency [7] | Potency [8] | outcome [9]

Cl/C=C/CCl
inactive: Potency [1] | Potency [10] | outcome [2] | outcome [3] | outcome [4] | Potency [5] | Potency [6] | Potency [7] | Potency [8] | outcome [9]

O=C(CCl)NCO
inactive: Potency [1] | Potency [10] | outcome [2] | outcome [3] | outcome [4] | Potency [5] | Potency [6] | Potency [7] | Potency [8] | outcome [9]

CCc1cc(OC)c(C[C@H](C)N)cc1OC
inactive: Potency [1] | outcome [2] | outcome [3] | outcome [4] | Potency [5] | Potency [6] | Potency [7] | Potency [8] | outcome [9]

C=CCN1CC[C@]23CCCC[C@H]2[C@H]1Cc1ccc(O)cc13
inactive: Potency [1] | Potency [10] | outcome [2] | outcome [3] | outcome [4] | Potency [5] | Potency [6] | Potency [7] | Potency [8] | outcome [9]

Brc1c(Br)c(Br)c(Br)c(Br)c1Br
inactive: activity change, negative = cytotoxicity [1] 9.04% [at 5.95 µM] | activation [2] 0.368% [at 6.95 µM] | activity, negative = cytotoxic [3] -11.1% [at 6.95 µM] | activation [4] -0.555% [at 6.95 µM] | activity change, negative = cytotoxicity [5] 1.86% [at 6.95 µM] | activity, negative = cytotoxicity [6] 1.32% [at 8.39 µM] | activity change, negative = inhibition [7] 19.7% [at 8.39 µM] | viability change, negative = cytotoxic [8] -3.27% [at 6.97 µM] | activation [9] -7% [at 6.97 µM]

CC(O)CCl (centres undefined)
inactive: Potency [1] | Potency [10] | outcome [2] | outcome [3] | outcome [4] | Potency [5] | Potency [6] | Potency [7] | Potency [8] | outcome [9]

C=CCCC#N
inactive: Potency [1] | Potency [10] | outcome [2] | outcome [3] | outcome [4] | Potency [5] | Potency [6] | Potency [7] | Potency [8] | outcome [9]

COc1ccc2c(C(=O)c3ccc(Cl)cc3)c(C)n(CC(=O)O)c2c1
inactive: Potency [1] | Potency [10] | outcome [2] | outcome [3] | outcome [4] | Potency [5] | Potency [6] | Potency [7] | Potency [8] | outcome [9]

CCC1(c2ccccc2)CCC(=O)NC1=O (centres undefined)
inactive: Potency [1] | Potency [10] | outcome [2] | outcome [3] | outcome [4] | Potency [5] | Potency [6] | Potency [7] | Potency [8] | outcome [9]

O=P(O)(O)c1ccccc1
inactive: Potency [1] | Potency [10] | outcome [2] | outcome [3] | outcome [4] | Potency [5] | Potency [6] | Potency [7] | Potency [8] | outcome [9]

ClC(Cl)(Cl)Cl
inactive: Potency [1] | Potency [10] | outcome [2] | outcome [3] | outcome [4] | Potency [5] | Potency [6] | Potency [7] | Potency [8] | outcome [9]

O=[N+]([O-])c1cccc(CCl)c1
inactive: Potency [1] | outcome [2] | outcome [3] | outcome [4] | Potency [5] | Potency [6] | Potency [7] | Potency [8] | outcome [9]

C#CC(C)(C)O
inactive: Potency [1] | Potency [10] | outcome [2] | outcome [3] | outcome [4] | Potency [5] | Potency [6] | Potency [7] | Potency [8] | outcome [9]

CNC(=O)NC(O)C(Cl)(Cl)Cl (centres undefined)
inactive: Potency [1] | Potency [10] | outcome [2] | outcome [3] | outcome [4] | Potency [5] | Potency [6] | Potency [7] | Potency [8] | outcome [9]

CCN[C@@H](C)Cc1cccc(C(F)(F)F)c1
inactive: Potency [1] | Potency [10] | outcome [2] | outcome [3] | outcome [4] | Potency [5] | Potency [6] | Potency [7] | Potency [8] | outcome [9]

ClCCCCl
inactive: Potency [1] | Potency [10] | outcome [2] | outcome [3] | outcome [4] | Potency [5] | Potency [6] | Potency [7] | Potency [8] | outcome [9]

CCCCOC(C)=O
inactive: Potency [1] | outcome [2] | outcome [3] | outcome [4] | Potency [5] | Potency [6] | Potency [7] | Potency [8] | outcome [9]

Cc1ccc(-c2nc3ccc(C)cn3c2CC(=O)N(C)C)cc1
inactive: Potency [1] | Potency [10] | outcome [2] | outcome [3] | outcome [4] | Potency [5] | Potency [6] | Potency [7] | Potency [8] | outcome [9]

COC(=O)[C@@H](N)CCCN/C(N)=N/[N+](=O)[O-]
inactive: Potency [1] | Potency [10] | outcome [2] | outcome [3] | outcome [4] | Potency [5] | Potency [6] | Potency [7] | Potency [8] | outcome [9]
